From PubChem BioAssay AID1159580 (chemical genetic matrix, 2015)
Among all 5,500 compounds or so, about 2,000 (36%) were called active. Another 18% or so got no clear call; they are omitted. No stated cut-off is given here; in the data, active means normalized growth mostly below about 0.91 (no sharp cut-off); inconclusive means no clear call, values can overlap the other calls; inactive means mostly above about 0.92. Some of the results follow.

Experiment: chemical genetic growth profiling, strain panel (AID 1159580);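 further: tested at 20 µM; growth read once vehicle control cultures reached saturation at 30 °C; 1 = growth at the plate median or of vehicle wells; lower values mean less growth of the strain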
Conditions: growth OD

Measured: normalized growth

CN(C)c1ccc(C(=O)NN)cc1
inactive: S. cerevisiae deletion strains, locus YAL013W, strain DEP1, active compounds read low 1.02 | S. cerevisiae deletion strains, locus YBR229C, strain ROT2, active compounds read low 1.02 | S. cerevisiae deletion strains, locus YDL101C, strain DUN1, active compounds read low 1.02 | S. cerevisiae deletion strains, locus YDL134C, strain PPH21, active compounds read low 1.01 | S. cerevisiae deletion strains, locus YDR150W, strain NUM1, active compounds read low 0.924 | S. cerevisiae deletion strains, locus YEL061C, strain CIN8, active compounds read low 0.99 | S. cerevisiae deletion strains, locus YGR078C, strain PAC10, active compounds read low 1.01 | S. cerevisiae deletion strains, locus YHR030C, strain SLT2, active compounds read low 1.08 | S. cerevisiae deletion strains, locus YHR087W, strain rtc3, active compounds read low 1.03 | S. cerevisiae deletion strains, locus YJL187C, strain SWE1, active compounds read low 1.01 | S. cerevisiae deletion strains, locus YJR043C, strain POL32, active compounds read low 1.02 | S. cerevisiae deletion strains, locus YJR075W, strain HOC1, active compounds read low 1 | S. cerevisiae deletion strains, locus YKL190W, strain CNB1, active compounds read low 1.01 | S. cerevisiae deletion strains, locus YLR039C, strain RIC1, active compounds read low 1.14 | S. cerevisiae deletion strains, locus YLR058C, strain SHM2 (second series), active compounds read low 1.02 | S. cerevisiae deletion strains, locus YLR085C, strain ARP6, active compounds read low 0.96 | S. cerevisiae deletion strains, locus YLR262C, strain YPT6, active compounds read low 1.15 | S. cerevisiae deletion strains, locus YML094W, strain GIM5, active compounds read low 1.01 | S. cerevisiae deletion strains, locus YMR219W, strain ESC1, active compounds read low 1.01 | S. cerevisiae deletion strains, locus YMR263W, strain SAP30, active compounds read low 0.992 | S. cerevisiae deletion strains, locus YNL153C, strain GIM3, active compounds read low 1.02 | S. cerevisiae deletion strains, locus YNL298W, strain CLA4 (second series), active compounds read low 1 | S. cerevisiae deletion strains, locus YNL322C, strain KRE1, active compounds read low 1 | S. cerevisiae deletion strains, locus YNR030W, strain Alg12, active compounds read low 1.01 | S. cerevisiae deletion strains, locus YPL055C, strain LGE1, active compounds read low 0.954 | S. cerevisiae deletion strains, locus YPL241C, strain CIN2, active compounds read low 0.997 | S. cerevisiae deletion strains, locus YPR135W, strain CTF4, active compounds read low 1 | S. cerevisiae strains, strain wild type, active compounds read low 1.02
